Compounds with a hit are over-represented: about 0.93% of the library has one in this group of screens.
LAP4 TOR yeast: alters LAP4-GFP fluorescence in TOR pathway yeast screen | S. cerevisiae LAP4-GFP multiplex, flow cytometry GFP, 3 h; median GFP as percent of DMSO wells | GFP response vs DMSO, % at 10 µM | 320,000 tested, 0.34% active;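 active means GFP response vs DMSO above a set limit, about the screen mean plus 3 SD, cut at about 150% in these data; inconclusive means under 70 cell events counted for the yeast strain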
MEP2 TOR yeast: yeast TOR pathway MEP2-GFP modulation. S. cerevisiae MEP2-GFP strain, flow cytometry GFP, 3 h; 100% = DMSO control level. 330,000 tested, 0.51% active. GFP response vs DMSO, % at 10 µM;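 active means GFP response versus DMSO above a set limit, roughly screen mean plus 3 SD, cut at about 180% in these data; inconclusive means fewer than 70 cells counted for a yeast strain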;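 further: median GFP fluorescence of the barcode-gated MEP2-GFP cells per well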
CIT2 TOR yeast: modulators of TOR pathway CIT2-GFP in S. cerevisiae; S. cerevisiae CIT2-GFP strain, flow cytometry, 3 h; 100 means same as DMSO wells; GFP response vs DMSO, % at 10 µM; 320,000 tested, 0.065% active;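 active means GFP response relative to DMSO above a set limit, near the screen mean plus 3 SD, cut at about 150% in these data; inconclusive means Fewer than 70 cells measured for a yeast strain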;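 further: ratio of well median GFP fluorescence to mean of DMSO wells on the plate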
AGP1 TOR yeast: alters AGP1-GFP fluorescence in TOR pathway yeast screen; 320,000 tested, 0.02% active; AID 2066; S. cerevisiae AGP1-GFP multiplex flow cytometry, 3 h; GFP as percent of DMSO wells; GFP response vs DMSO, % at 10 µM;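 active means GFP response relative to DMSO above a set limit, near screen average plus 3 SD, cut at about 150% in these data; inconclusive means fewer than 70 cells counted for the yeast strain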;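 further: median GFP channel fluorescence of the gated AGP1 strain per well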
RPL19A-GFP yeast: yeast TOR pathway RPL19A-GFP modulation; S. cerevisiae RPL19A-GFP strain, flow cytometry, 3 h; active compounds read low; percent response vs DMSO, % at 10 µM; 330,000 tested, 0.3% active;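 active means percent response vs DMSO below 50%; inconclusive means fewer than 70 events counted for the yeast strain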;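 further: median channel GFP fluorescence of the barcoded RPL19A-GFP strain; ratio of sample median GFP to plate DMSO average so 100% = DMSO; lower means less RPL19A-GFP as with rapamycin TOR inhibition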
The depositor's hits bear a star; ? = inconclusive; . = no result shown; + = active, no number; ! = a repeat was not active; [ ] = dose if it differs, or a comment.

SMILES	LAP4 TOR yeast	MEP2 TOR yeast	CIT2 TOR yeast	AGP1 TOR yeast	RPL19A-GFP yeast
CN(C)c1ccc(/C=C/c2ccc3ccccc3n2)cc1	100	109	84	82	102
C#CCOCCOCCOCCNc1nc(N2CCN(C(=O)CCCCCCCCCCNC(=O)[C@H](CCCCN)n3cc(C[C@@H](C)CC)nn3)CC2)nc(N2CCN(C(=O)CCCCCCCCCCNC(=O)[C@@H]([C@H](C)O)n3cc(C)nn3)CC2)n1	149	101	94	98	74
O=C(NCCN1CCOCC1)c1ccc(CS(=O)(=O)Cc2ccccc2F)o1	100	192*	97	80	94
CCOc1cc(N2CCOCC2)c(OCC)cc1NC(=O)c1[nH]c(C)c(C(C)=O)c1C	109	102	96	108	97
Cc1c(C)c2ccc(OS(C)(=O)=O)cc2oc1=O	71	351*[may fluoresce violet]	?	21	47*[may fluoresce violet]
Cc1cccn2c(=O)c3cc(C#N)c(=N)n(Cc4ccncc4)c3nc12	96	98	.	102	101
Cc1ccc2c(c1)/C(=C/c1ccc(F)cc1)C(=O)N2	153*	133	52	85	77
Cc1occc1-c1nnc(SCC(=O)N2CC(=O)Nc3ccccc32)n1CC(C)C	86	197*[may fluoresce violet]	?	29	37*[may fluoresce violet]
CC(C)CC(OC(=O)c1nsc(Cl)c1Cl)C(=O)NC1CCCC1 (stereo unspecified)	60	243*[may fluoresce violet]	?	?	43*[may fluoresce violet]
CCc1cc(=O)oc2c(CN3CCN(C)CC3)c(O)c(Cl)cc12	84	302*[may fluoresce violet]	?	?	44*[may fluoresce violet]
CCOc1cc(N2CCOCC2)c(OCC)cc1NCC(=O)N1CCN(Cc2ccccc2)CC1	101	101	96	98	96
COc1cccc(NC(=O)Nc2ccc3c(c2)nnn3C)c1	88	184*	98	25	60
COc1ccccc1N(CC(=O)NCCSCc1ccccc1)S(=O)(=O)c1ccc(C)cc1	87	212*[may fluoresce violet]	?	?	54
O=C(Nc1ccccc1)c1cc2ccccc2o1	101	92	81	84	90
CNC(=O)c1cc2c(=O)n3cc(C)ccc3nc2n(C(C)C)c1=N	84	195*[may fluoresce violet]	?	?	31*[may fluoresce violet]
CCC(C)c1c(O)nc(SCC(=O)N2CCCCCC2)[nH]c1=O (stereo unspecified)	86	108	103	92	99
Cc1cc(C)cc(N(C(=O)c2csnn2)C(C(=O)NC2CCCC2)c2cccnc2)c1 (stereo unspecified)	92	184*[may fluoresce violet]	?	17	57
Cc1ccccc1NC(=O)CCCNC(=O)c1ccc(Cl)cc1	?	?	?	?	27*[may fluoresce violet]
CCOc1ccc(CSCCNC(=S)Nc2ccc(OC)cc2)cc1	98	193*[may fluoresce violet]	?	?	31*[may fluoresce violet]
Cc1ccc2nc3c(cc(C(=O)NCCCn4ccnc4)n3C)c(=O)n2c1	86	371*[may fluoresce violet]	.	78	39*[may fluoresce violet]
CCn1c(SC)nc2c(c1=O)SC(C)C2 (stereo unspecified)	101	101	105	103	101
Nc1ccc(-c2c3ccc(=O)cc-3oc3cc(O)ccc23)cc1C(=O)O	157*	124	142	113	101
O=C(NCCc1ccccc1)c1ccc(CS(=O)(=O)Cc2ccccc2F)o1	81	93	99	80	?
COc1cccc(C(=O)Nc2ccc3nc(N4CCN(c5ncccn5)CC4)cc(C)c3c2)c1OC	71	272*[may fluoresce violet]	?	?	18*[may fluoresce violet]
Cc1nc(SCC(=O)NCc2ccco2)c2c3c(sc2n1)CCCC3	106	183*[may fluoresce violet]	?	39	56
SMILES	LAP4 TOR yeast	MEP2 TOR yeast	CIT2 TOR yeast	AGP1 TOR yeast	RPL19A-GFP yeast
COC(=O)Nc1ccc2c(c1)N(C(=O)CCN1CCN3CCCC3C1)c1ccccc1CC2 (stereo unspecified)	157*!	229*!	100	131	80
CC(C)CNC(=O)c1ccc(NC(=O)c2ccccc2[N+](=O)[O-])cc1	89	106	96	98	103
O=C(Nc1nc(-c2ccccn2)cs1)c1ccc(-c2ccccc2F)o1	170*[may fluoresce violet]	173	?	24	55
OCC1(Cc2ccccc2)CCN(Cc2ccc(-c3ccco3)cc2)CC1	93	102	76	95	103
CNc1nc(-c2ccccc2)cc(C(F)(F)F)c1C#N	91	220*	103	23	75
COCCNc1ccnc2c(Cl)cccc12	94	102	107	106	111
CCOc1ncccc1C(=O)NCCc1ccc(S(N)(=O)=O)cc1	60	231*[may fluoresce violet]	?	?	38*[may fluoresce violet]
CC1CCN(c2ccc(-c3cccc(NC(=O)C(F)(F)F)c3)nn2)CC1	116	522*[may fluoresce violet]	?	?	48*[may fluoresce violet]
NNc1nc2c(-c3cccc(C(F)(F)F)c3)nnn2c2ccccc12	122	400*[may fluoresce violet]	?	21	48*[may fluoresce violet]
Cc1ccc(C(=O)O/N=C(\N)Cc2ccc([N+](=O)[O-])cc2)c(Cl)c1	138	90	77	67	101
COc1ccc(CCC(=O)NCc2cn3ccsc3n2)cc1	96	100	98	101	98
CCOc1ccc2[nH]c(=S)[nH]c2c1	96	105	98	102	100
Cc1cc(NC(=O)CSc2nc(=O)n3cc(Cl)ccc3n2)no1	113	108	111	111	106
COc1ccc(-c2nc3cnccn3c2NCc2ccccc2)cc1SC1CCCCC1	66	279*[may fluoresce violet]	?	?	42*[may fluoresce violet]
O=c1n(Cc2ccccc2)nc2n1-c1ccccc1SC2	118	98	92	109	100
O=C(CCn1nnnc1CN1CCOCC1)N1CCC(c2ccccc2F)C1 (stereo unspecified)	89	91	102	99	100
Cc1c(-n2c(SCC(=O)N(C)C3CCS(=O)(=O)C3)nc3ccccc3c2=O)c(=O)n(-c2ccccc2)n1C (stereo unspecified)	92	94	101	89	103
N=c1c(C(=O)NCC2CCCO2)cc2c(=O)n3ccccc3nc2n1Cc1ccco1 (stereo unspecified)	104	109	99	88	102
CCN=C1S/C(=C\c2ccc(N3CCOCC3)cc2C)C(=O)N1CC	97	106	110	104	109
C=CCOC(=O)C(C#N)c1nc2ccccc2nc1N1CCCC1 (stereo unspecified)	125	104	82	95	93
CC(=O)c1ccc(NC(=S)N2CCN(CCO)CC2)cc1	88	107	89	90	95
O=C(Cc1cccs1)NNC(=S)NCc1ccc(Cl)cc1	96	92	103	98	92
CCOc1ccccc1C1N=C(c2ccc(OC)cc2)CC(c2ccccc2O)N1 (stereo unspecified)	167*	100	89	85	99
Cc1ccc2nc(/C(C#N)=C\c3ccc([N+](=O)[O-])o3)[nH]c2c1	+[may fluoresce red and violet]	+[may fluoresce red and violet]	?	?	?
